Measurements reported in ChEMBL document CHEMBL4513216, “Probing the Open Global Health Chemical Diversity Library for Multistage-Active Starting Points for Next-Generation Antimalarials” (ACS Infect Dis, 2020).
Screen size: about 69,000 compounds; about 8,600 (12%) showed an effect of 50% or more. The sample holds strong results, similar compounds and a random draw of the others, so the mix is not that of the screen.

system: Plasmodium berghei; experiment: Screen against P. berghei liver stage (PbLuc), transformed with Luciferase, at 10uM; assay type: functional, HepG2; details: tested at 10 uM

Row | Structure (SMILES) | INHIBITION [%]
1 | Cc1cc(N(C)Cc2ncc[nH]2)nc(-c2ccccc2)n1 | 59.8
2 | CC(C)(C)n1cc(C(=O)O)c(-c2ccc(F)cc2F)n1 | 68.3
3 | CC(C)N(CC(N)=O)Cc1csc(COc2ccc(F)cc2)n1 | 81.5
4 | c1cnc(N2CCN(CCn3ccnc3-c3ccncc3)CC2)nc1 | 50.5
5 | CCN(C(=O)CS(=O)(=O)c1cc(OC)c(OC)cc1C)C1CC1 | 33.7
6 | O=C(C1CCC1)N1CCC2(COCc3cnc(-c4cccnc4)nc32)C1 (configuration not stated) | -40.4
7 | Cc1cccc(C(C)(C)CNc2cn[nH]c(=O)c2Cl)c1 | -5.92
8 | O=C(N1CCOCC1)[C@@]12CCO[C@@H]1CCN(Cc1cccc(F)c1)C2 | 95.1
9 | Cc1cc(N2CCN(Cc3ccnn3C)CC2)cc(C2CCCN2)n1 (configuration not stated) | 37.45
10 | c1ccc(CCN2CCN(C3CCOC4(CCOCC4)C3)CC2)cc1 (configuration not stated) | 36.8
11 | CCOc1cncc(N2CCOCC2)n1 | 35.4
12 | Cn1cnnc1C1CCN(C(=O)COCc2ccccc2Cl)CC1 | 39.2
13 | CCn1cc(-n2cc3nc(N)[nH]cc-3c2=O)cn1 | -8.69
14 | CCN(CC1CCCCO1)C(=O)CCNC(=O)c1ccccc1F (configuration not stated) | 28.5
15 | O=C(COc1ccc2c(c1)OCO2)NCc1ccco1 | 31.135
16 | CN1CC(c2cc(O)nc(NCc3ccccc3Cl)n2)CC1=O (configuration not stated) | 30.4
17 | O=C(Cc1cccc(F)c1)N1CCCCC1c1ccn2ccnc2n1 (configuration not stated) | 9.1
18 | COc1ccc2c(c1)C1(CCN(Cc3ccncc3)CC1)N(C)CC2 | -9.67
19 | COc1cccc(-c2c[nH]c(C3CCCN3)n2)c1 (configuration not stated) | -8.45
20 | c1cncc(-c2nnc([C@H]3CCN(CC4CCCCC4)C3)o2)c1 | 55.9
21 | COc1ccc(C2=CN=C(C(F)(F)F)CC2N)cc1 (configuration not stated) | -0.371
22 | CSCC(CCO)NC(=O)Nc1cc(Br)ccc1C (configuration not stated) | -4.94
23 | COCCCNc1ncc(-c2cccc(F)c2)c(-c2nccn2C)n1 | 13.7

Row | Structure (SMILES) | INHIBITION [%]
24 | CN(C)C(=O)N[C@H]1CN(Cc2ccc3c(c2)OCO3)[C@@H]2CCCO[C@H]12 | 27.2
25 | Cc1nc(CN2CCCC(NCCOc3cccc(C#N)c3)C2)no1 (configuration not stated) | 0.914
26 | COc1cc(-c2cnnc(NCCSC)n2)cc(OC)c1OC | 52.2
27 | CCn1nnc2c1C(COC)CN(Cc1cccs1)C2 (configuration not stated) | -0.113
28 | NC(=O)CCC1CCCN(Cc2cnc(N3CCCCC3)nc2)C1 (configuration not stated) | 67.8
29 | CNc1cc(C)nc(C2COCCN2CCc2ccc(F)cc2)n1 (configuration not stated) | 19.6
30 | Cc1nn(C)c(N(C)C)c1CNCc1cccc(Cl)c1 | 68.1
31 | Cc1nc(CN2CC[C@@H]3[C@@H](CCC(=O)N3CCc3c[nH]cn3)C2)co1 | 44.8
32 | Cc1nc[nH]c1CN1CCOC(c2ccc(Cl)c(Cl)c2)C1 (configuration not stated) | 69.4
33 | CO[C@H]1CN(C(=O)c2ccc3oc(C)cc3c2)CC[C@@]12CCCO2 | 21.6
34 | CC(=O)N1CC2(CCNCC2)c2cc(C)ccc21 | 7.77
35 | CN(C(=O)C1CCCC1)C(c1cccc(F)c1)c1ccccn1 (configuration not stated) | 5.7
36 | CC(=O)c1cc(Br)cc(F)c1OCC(=O)NC1CC1 | -3.72
37 | CCNC(=O)Cc1ccc(NC(=O)NC(CC)c2ccncc2)cc1 (configuration not stated) | 4.15
38 | CC(NC(=O)c1ccsc1)c1ccc2c(c1)NC(=O)CO2 (configuration not stated) | 29.25
39 | COc1ccc(-c2csc3c2c(N)nc(=O)n3CCN(C)C)cc1 | 50.8
40 | COC(=O)c1ccc(N2CCN(C(=O)C(C)C)C(C)C2)cc1 (configuration not stated) | -37.6
41 | CCc1ncc2c(n1)CN(Cc1nc(-c3cccnc3)no1)CC2 | -10.6
42 | COCCN(C)C[C@H]1C[C@H](CO)CN(C(=O)c2ccc(=O)n(C)c2)C1 | 50.7
43 | COc1ccc2nnc(CCCC(=O)NCCc3ccccc3)n2n1 | -31
44 | Cc1nn(CCO)c(C)c1-c1cc(C(C)(C)C)nc(N)c1C#N | -0.71
45 | Cc1ccc(CN2CC[C@H](c3nc4cccc(C(N)=O)c4[nH]3)C2)cc1 | 59.2
46 | CC1=CCN(C(=O)Nc2ccccc2N2CCOC2=O)CC1 | 32.5

Row | Structure (SMILES) | INHIBITION [%]
47 | COCCCNC(=O)CN(C)C(=O)c1cc2cc(C)ccc2nc1C | 5.885
48 | COc1cc(C)c(NC(=O)NCCn2cccc2)cc1OC | 52.2
49 | CC(O)CN1CCC(CNCc2ccccc2F)CC1 (configuration not stated) | -34.365
50 | Cc1ccc(C(=O)N2Cc3ccccc3C2)cc1N1CCNC1=O | 2.74
51 | Cc1nc(Nc2nccs2)cc(C2CCCN2C2CCOCC2)n1 (configuration not stated) | 52.3
52 | CC(=O)Nc1ccc(CNC(=O)CNCc2sc(C)nc2C)cc1 | 55.5
53 | Cc1cc(C)n(C2CN(C(=O)Cn3c(C)cc(=O)c4ccccc43)C2)n1 | 29.1
54 | COc1cc2c(cc1CN1CCc3sccc3C1C)OCO2 (configuration not stated) | 26.7
55 | CC(C)N(Cc1ccccn1)S(=O)(=O)N1CCCC1c1ccco1 (configuration not stated) | 7.515
56 | Cc1nccc(-c2cccc(-c3ccn(CC4CCNC4)n3)c2)n1 (configuration not stated) | 47.2
57 | CCOc1ccc(S(=O)(=O)N(CCOC)Cc2ccncc2)cc1F | 58.8
58 | CC(=O)N1CCC(Cc2cnc(-c3c(C)n[nH]c3C)cn2)C1 (configuration not stated) | 36.4
59 | COc1cccc([C@@H]2CCN(Cc3cccc(C)n3)C[C@H]2O)c1 | -3.83
60 | CC(C)CCN1CCCC(Cn2cc(CCO)nn2)C1 (configuration not stated) | 6.69
61 | CCOc1ccc(OC2CCCN(c3cnn(C)c3)C2=O)cc1 (configuration not stated) | 25.8
62 | CCOc1cc(F)ccc1NC(=O)N(C)Cc1cnn(C)c1 | 4.71
63 | COc1ccc2c(OCC(=O)NC(C)(C)C)ccnc2c1 | 29.6
64 | CCN(CC1CCOC1)C(=O)c1cc(F)ccc1N1CCN(C)CC1 (configuration not stated) | 7.27
65 | COc1ccc(C)cc1C(C)NCc1cccn1C (configuration not stated) | -40.7
66 | Cc1cnn(C2CN(Cc3nc(-c4ccco4)no3)C2)c1 | -0.847
67 | COc1c(C)cnc(CN2CCOC(Cn3nc(C)cc3C)C2)c1C (configuration not stated) | -21.7
68 | CC(C)(C)C(CCO)NC(=O)Nc1ccccc1 (configuration not stated) | 43.7
69 | Cc1noc([C@@H]2C[C@@H]3CCN(CC4CCOCC4)C[C@H]3O2)n1 | -23.4

Row | Structure (SMILES) | INHIBITION [%]
70 | O=C(c1n[nH]c(=O)c2ccccc12)N1CCCC1Cn1cccn1 (configuration not stated) | 45.9
71 | Cc1nc[nH]c1CN1CCn2nc(CN3Cc4ccccc4C3)cc2C1 | 22.8
72 | O=C(Cc1ccccc1)NCCNC(=O)c1scnc1Cl | 46.2
73 | Cc1cc(CN2C[C@@H](C)[C@@]3(CCN(CC(=O)N(C)C)C3=O)C2)oc1C | 51.2
74 | CC1CN(C(=O)c2ccn(C)c(=O)c2)c2ccccc2NC1=O (configuration not stated) | -24
75 | CCN(CC)C(=O)[C@@H]1C[C@H](NC(=O)c2ccn(C(C)(C)C)c2)CN1C | 21.7
76 | c1cnc(-c2cnc(N3CCSCC3)nc2C2CCCO2)cn1 (configuration not stated) | 27.9
77 | C[C@@H](NC(=O)c1ccc(Cl)cc1)c1onc(-c2cccnc2)c1C(=O)O | -4.82
78 | Cc1nc(CN2CCC(NS(C)(=O)=O)CC2)co1 | 34
79 | CC(=O)N1N=C(c2ccccc2)OC1C(=O)NCCN(C(C)C)C(C)C (configuration not stated) | 30.3
80 | CC(=O)Nc1nc(C2CN(C(=O)C3CCC3)C2)cs1 | 37.6
81 | CSCCC(Nc1nc(C)cc(C)n1)C(=O)NC1CC1 (configuration not stated) | -15.4
82 | Cc1ccc(CN(Cc2[nH]cnc2C)C2CC(C)(C)NC(C)(C)C2)o1 | 38.2
83 | CC1CCN(C(=O)NCC(=O)N(C)CC(F)(F)F)C1 (configuration not stated) | 18.6
84 | Cc1ccc(-c2noc(CN3CCn4c(nnc4C4CC4)C3)n2)cc1 | -32.345
85 | Cc1cnn(C2CCCN(C(=O)c3ccc(C(N)=O)cn3)C2)c1 (configuration not stated) | 44.3
86 | Cc1noc(CNC(=O)CN(C)c2nc3c(C)ccc(C)c3s2)n1 | 57.8
87 | CSc1cc2c(cc1NC(=O)NCc1ccncc1)OCCO2 | 8.4
88 | COCCN1CCN(C(C)c2nc(C3CC3)no2)CC1 (configuration not stated) | 28.6
89 | Cc1ncc(CN2CCc3c(nc4cc(C5CC5)nn4c3O)C2)n1C | 47.1
90 | CC1CN(CC(=O)N2CCOCC2)CCN1Cc1nccn1C (configuration not stated) | 20.915
91 | Cn1cnnc1S(=O)(=O)C1CCN(S(=O)(=O)c2ccc(F)c(Cl)c2)CC1 | 81.9
92 | N#Cc1ccc(CNc2ncc(C#N)cc2Cl)cc1 | 20.1

Row | Structure (SMILES) | INHIBITION [%]
93 | O=S(=O)(C1CC1)N1CCO[C@H]2[C@H](Oc3cccnc3)CC[C@@H]21 | -21.1
94 | Cc1nc(CN2CCCC(N(C)CCCc3ccccc3)C2)no1 (configuration not stated) | -11.4
95 | CC(O)CN1CCN(Cc2coc(-c3ccc(Cl)cc3)n2)CC1 (configuration not stated) | 47.1
96 | CCCC(=O)N(CCCN1CCOCC1)c1nc2c(C)c(C)ccc2s1 | 60.1
97 | Cc1cnn(CCNCc2csc(-c3ncccn3)n2)c1 | 27.95
98 | NCc1cnn(-c2ccccc2C(=O)NCc2ccccn2)c1 | 53.2
99 | CC1=Nc2c(c(=O)[nH]n2C(C)C)C(c2ccccc2)S1 (configuration not stated) | 7.11
100 | Cn1ncc(N2CCOCC2)c(Cl)c1=O | 8.77
101 | COc1ccnc(N2CCN(Cc3ncc(-c4ccccc4)o3)CC2)n1 | 56
102 | COc1cccc(CNc2c(O)c(=O)c2=O)c1 | 0.207
103 | OCC1(O)CCCN(Cc2nnc(-c3ccccc3)o2)CC1 (configuration not stated) | 21.2
104 | O=C(O)c1ccc(N2CCC(Oc3ccc(Cl)cc3)CC2)nc1 | 29.4
105 | CCOC[C@H]1CC[C@H]2[C@H](CCN2C(=O)c2ccncc2F)O1 | 41.4
106 | COc1ccccc1NC(=O)CC(C)NCc1scnc1C (configuration not stated) | 25.6
107 | Cc1nnc(NC(=O)CSCc2cc(=O)n3ccccc3n2)s1 | 27.5
108 | Cc1c(Br)cccc1C(=O)NCC1CCNCC1 | 39.7
109 | CN1CCN(C(=O)[C@@H]2CC[C@@H]3[C@@H](CCN3c3ncccn3)O2)CC1 | 34.6
110 | COc1ccc2c(c1)CC(NCc1cccc(NC(C)=O)c1)CC2 (configuration not stated) | 59.1
111 | O=C(NC1CC1)c1cc(NC(=O)N2CCCC2)ccc1Cl | 31.9
112 | CC(C(=O)NCCOc1ccc2c(c1)CCC2)n1cncn1 (configuration not stated) | -81.3
